“And” between values parts separate entries of the source, which are not always exact repeats. Equal entries are not always repeated.
How the values were obtained:
[1] = target: 5'-AMP-activated protein kinase catalytic subunit alpha-2 (Homo sapiens) (UniProt P54646); settings: at 1 µM
[2] = target: T1, NUAK family SNF1-like kinase 1 (Homo sapiens) (UniProt O60285); settings: at 0.1 µM
T1 sequence (whole entry): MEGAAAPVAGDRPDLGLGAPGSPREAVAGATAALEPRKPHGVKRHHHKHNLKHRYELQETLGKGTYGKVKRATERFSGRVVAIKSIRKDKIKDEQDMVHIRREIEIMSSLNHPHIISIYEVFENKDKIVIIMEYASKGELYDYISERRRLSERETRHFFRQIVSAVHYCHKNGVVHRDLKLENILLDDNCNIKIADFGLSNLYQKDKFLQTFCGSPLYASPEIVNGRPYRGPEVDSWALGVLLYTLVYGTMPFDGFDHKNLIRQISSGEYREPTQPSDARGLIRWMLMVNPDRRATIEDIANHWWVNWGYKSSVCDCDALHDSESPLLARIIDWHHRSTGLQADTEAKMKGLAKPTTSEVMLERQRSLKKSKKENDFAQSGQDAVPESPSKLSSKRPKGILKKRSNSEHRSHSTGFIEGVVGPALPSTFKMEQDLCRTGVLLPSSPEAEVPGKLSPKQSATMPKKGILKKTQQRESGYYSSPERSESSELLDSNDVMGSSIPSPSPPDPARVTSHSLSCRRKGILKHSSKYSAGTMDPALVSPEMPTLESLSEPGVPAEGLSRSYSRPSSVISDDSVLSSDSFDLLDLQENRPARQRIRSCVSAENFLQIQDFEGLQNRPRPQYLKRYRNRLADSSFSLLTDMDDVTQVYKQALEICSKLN

[3] = target: T1, NUAK family SNF1-like kinase 1 (Homo sapiens); settings: at 1 µM
[4] = target: T2, Serine/threonine-protein kinase BRSK1 (Homo sapiens) (UniProt Q8TDC3); settings: at 0.1 µM
T2 sequence (whole entry): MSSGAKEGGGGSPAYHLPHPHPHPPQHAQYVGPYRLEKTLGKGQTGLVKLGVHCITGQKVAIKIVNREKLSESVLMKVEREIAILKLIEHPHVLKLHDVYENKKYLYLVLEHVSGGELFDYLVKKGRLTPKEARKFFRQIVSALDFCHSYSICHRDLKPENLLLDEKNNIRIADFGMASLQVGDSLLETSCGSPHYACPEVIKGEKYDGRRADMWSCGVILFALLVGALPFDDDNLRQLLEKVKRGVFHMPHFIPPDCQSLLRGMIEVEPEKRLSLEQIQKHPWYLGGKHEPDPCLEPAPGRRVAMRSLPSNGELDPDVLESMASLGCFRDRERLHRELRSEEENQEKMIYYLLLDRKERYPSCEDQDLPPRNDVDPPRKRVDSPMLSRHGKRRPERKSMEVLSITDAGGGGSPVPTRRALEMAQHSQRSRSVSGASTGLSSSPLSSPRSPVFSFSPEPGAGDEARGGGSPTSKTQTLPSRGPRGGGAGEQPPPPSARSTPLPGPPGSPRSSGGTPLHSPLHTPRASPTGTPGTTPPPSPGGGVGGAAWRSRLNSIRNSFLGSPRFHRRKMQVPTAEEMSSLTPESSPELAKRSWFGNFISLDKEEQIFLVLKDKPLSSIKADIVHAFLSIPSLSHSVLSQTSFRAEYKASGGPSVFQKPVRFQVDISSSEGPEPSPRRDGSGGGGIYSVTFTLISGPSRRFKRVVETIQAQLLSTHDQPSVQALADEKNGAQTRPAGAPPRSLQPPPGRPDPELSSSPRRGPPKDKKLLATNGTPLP

[5] = target: T2, Serine/threonine-protein kinase BRSK1 (Homo sapiens); settings: at 1 µM
[6] = target: T3, Serine/threonine-protein kinase BRSK2 (Homo sapiens) (UniProt Q8IWQ3); settings: at 0.1 µM
T3 sequence (whole entry): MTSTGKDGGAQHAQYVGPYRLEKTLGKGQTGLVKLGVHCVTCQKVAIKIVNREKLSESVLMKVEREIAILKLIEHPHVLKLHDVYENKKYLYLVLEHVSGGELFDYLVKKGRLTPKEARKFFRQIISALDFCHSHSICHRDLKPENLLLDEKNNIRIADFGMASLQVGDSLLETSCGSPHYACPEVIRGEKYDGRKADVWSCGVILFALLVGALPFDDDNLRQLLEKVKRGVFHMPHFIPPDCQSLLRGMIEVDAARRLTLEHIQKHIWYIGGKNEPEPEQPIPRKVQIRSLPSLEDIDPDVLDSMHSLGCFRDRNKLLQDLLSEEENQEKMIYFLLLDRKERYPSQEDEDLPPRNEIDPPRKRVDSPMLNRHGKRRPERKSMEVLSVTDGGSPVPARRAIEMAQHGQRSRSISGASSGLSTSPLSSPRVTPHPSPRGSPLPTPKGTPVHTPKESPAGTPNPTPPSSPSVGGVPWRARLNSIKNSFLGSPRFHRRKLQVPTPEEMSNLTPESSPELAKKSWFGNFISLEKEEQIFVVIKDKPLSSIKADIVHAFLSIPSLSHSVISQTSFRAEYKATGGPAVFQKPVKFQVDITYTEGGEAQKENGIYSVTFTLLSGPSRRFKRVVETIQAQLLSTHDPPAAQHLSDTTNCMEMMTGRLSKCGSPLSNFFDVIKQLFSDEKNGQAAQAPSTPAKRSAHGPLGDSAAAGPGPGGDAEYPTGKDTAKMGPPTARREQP

[7] = target: T3, Serine/threonine-protein kinase BRSK2 (Homo sapiens); settings: at 1 µM
[8] = target: Calcium/calmodulin-dependent protein kinase type 1D (Homo sapiens) (UniProt Q8IU85); settings: at 0.1 µM
Chain of Calcium/calmodulin-dependent protein kinase type 1D (Homo sapiens) (Q8IU85 whole entry, looked up): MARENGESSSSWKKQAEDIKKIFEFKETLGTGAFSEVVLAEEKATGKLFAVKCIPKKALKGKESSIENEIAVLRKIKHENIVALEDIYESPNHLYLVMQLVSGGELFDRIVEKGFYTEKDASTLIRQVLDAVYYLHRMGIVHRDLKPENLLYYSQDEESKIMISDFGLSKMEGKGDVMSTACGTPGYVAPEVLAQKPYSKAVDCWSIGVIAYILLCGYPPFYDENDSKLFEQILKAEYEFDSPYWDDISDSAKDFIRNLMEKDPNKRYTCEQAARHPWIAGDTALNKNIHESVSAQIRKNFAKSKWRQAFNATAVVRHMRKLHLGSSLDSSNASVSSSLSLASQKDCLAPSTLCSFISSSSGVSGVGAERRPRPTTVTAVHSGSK

[9] = target: Calcium/calmodulin-dependent protein kinase type 1D (Homo sapiens) (UniProt Q8IU85); settings: at 1 µM
[10] = target: Calcium/calmodulin-dependent protein kinase type II subunit alpha (Homo sapiens) (UniProt Q9UQM7); settings: at 0.1 µM
Chain of Calcium/calmodulin-dependent protein kinase type II subunit alpha (Homo sapiens) (Q9UQM7 whole entry): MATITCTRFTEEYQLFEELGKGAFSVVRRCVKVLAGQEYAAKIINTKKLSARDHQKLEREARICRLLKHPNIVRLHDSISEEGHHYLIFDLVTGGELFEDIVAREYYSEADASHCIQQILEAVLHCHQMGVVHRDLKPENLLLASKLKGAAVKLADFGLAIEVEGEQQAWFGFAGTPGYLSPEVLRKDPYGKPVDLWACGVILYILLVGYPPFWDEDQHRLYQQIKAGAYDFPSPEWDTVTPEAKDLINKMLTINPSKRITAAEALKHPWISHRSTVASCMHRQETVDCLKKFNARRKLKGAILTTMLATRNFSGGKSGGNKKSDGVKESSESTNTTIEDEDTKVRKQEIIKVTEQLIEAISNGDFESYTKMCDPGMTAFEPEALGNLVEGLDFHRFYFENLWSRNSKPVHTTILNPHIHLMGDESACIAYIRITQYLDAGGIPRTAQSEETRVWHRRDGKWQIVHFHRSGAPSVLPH

[11] = target: Calcium/calmodulin-dependent protein kinase type II subunit alpha (Homo sapiens) (UniProt Q9UQM7); settings: at 1 µM
[12] = target: Calcium/calmodulin-dependent protein kinase type II subunit delta (Homo sapiens) (UniProt Q13557); settings: at 0.1 µM
Chain of Calcium/calmodulin-dependent protein kinase type II subunit delta (Homo sapiens) (Q13557 whole entry): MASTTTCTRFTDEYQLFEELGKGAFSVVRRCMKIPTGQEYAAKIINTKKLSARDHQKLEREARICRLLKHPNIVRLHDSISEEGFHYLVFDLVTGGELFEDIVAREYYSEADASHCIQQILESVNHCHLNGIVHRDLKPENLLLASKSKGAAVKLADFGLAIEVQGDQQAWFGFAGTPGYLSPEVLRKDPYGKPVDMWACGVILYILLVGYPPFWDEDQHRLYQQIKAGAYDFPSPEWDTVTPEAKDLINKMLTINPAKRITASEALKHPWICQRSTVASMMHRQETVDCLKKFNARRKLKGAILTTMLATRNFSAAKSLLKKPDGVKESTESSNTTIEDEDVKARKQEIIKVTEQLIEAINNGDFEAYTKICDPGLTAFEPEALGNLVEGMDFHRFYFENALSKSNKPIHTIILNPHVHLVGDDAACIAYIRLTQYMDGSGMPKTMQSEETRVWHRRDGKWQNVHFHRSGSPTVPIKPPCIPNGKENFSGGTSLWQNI

[13] = target: Calcium/calmodulin-dependent protein kinase type II subunit delta (Homo sapiens) (UniProt Q13557); settings: at 1 µM
[14] = target: T4, Calcium/calmodulin-dependent protein kinase type IV (Homo sapiens) (UniProt Q16566); settings: at 0.1 µM
T4 sequence (whole entry): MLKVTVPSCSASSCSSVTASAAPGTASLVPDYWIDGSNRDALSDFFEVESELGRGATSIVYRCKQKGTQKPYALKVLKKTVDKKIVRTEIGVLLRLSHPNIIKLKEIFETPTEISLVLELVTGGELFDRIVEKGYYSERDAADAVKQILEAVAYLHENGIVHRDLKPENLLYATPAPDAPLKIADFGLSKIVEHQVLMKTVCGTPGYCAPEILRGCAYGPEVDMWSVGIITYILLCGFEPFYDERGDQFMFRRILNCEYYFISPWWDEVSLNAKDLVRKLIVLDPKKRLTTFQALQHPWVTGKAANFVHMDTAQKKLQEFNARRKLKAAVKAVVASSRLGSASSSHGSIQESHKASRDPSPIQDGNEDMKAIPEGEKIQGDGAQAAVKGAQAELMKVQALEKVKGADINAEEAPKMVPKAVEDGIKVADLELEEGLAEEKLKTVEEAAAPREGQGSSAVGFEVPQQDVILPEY

[15] = target: T4, Calcium/calmodulin-dependent protein kinase type IV (Homo sapiens); settings: at 1 µM
[16] = target: T5, Serine/threonine-protein kinase Chk1 (Homo sapiens) (UniProt O14757); settings: at 0.1 µM
T5 sequence (whole entry): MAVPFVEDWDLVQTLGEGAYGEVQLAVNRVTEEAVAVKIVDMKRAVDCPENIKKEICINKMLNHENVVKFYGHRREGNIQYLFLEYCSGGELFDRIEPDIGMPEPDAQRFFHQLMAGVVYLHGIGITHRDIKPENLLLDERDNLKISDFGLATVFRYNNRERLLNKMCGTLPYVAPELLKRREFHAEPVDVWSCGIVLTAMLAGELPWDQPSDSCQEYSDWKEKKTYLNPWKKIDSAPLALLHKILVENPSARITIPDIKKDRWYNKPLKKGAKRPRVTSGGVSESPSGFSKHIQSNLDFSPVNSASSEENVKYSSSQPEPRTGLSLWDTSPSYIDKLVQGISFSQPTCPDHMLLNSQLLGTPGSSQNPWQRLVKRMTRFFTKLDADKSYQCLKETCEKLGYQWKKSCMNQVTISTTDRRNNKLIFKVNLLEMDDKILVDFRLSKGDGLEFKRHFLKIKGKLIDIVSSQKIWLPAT

[17] = target: T5, Serine/threonine-protein kinase Chk1 (Homo sapiens); settings: at 1 µM
[18] = target: Serine/threonine-protein kinase Chk2 (Homo sapiens) (UniProt O96017); settings: at 0.1 µM
Chain of Serine/threonine-protein kinase Chk2 (Homo sapiens) (O96017 whole entry): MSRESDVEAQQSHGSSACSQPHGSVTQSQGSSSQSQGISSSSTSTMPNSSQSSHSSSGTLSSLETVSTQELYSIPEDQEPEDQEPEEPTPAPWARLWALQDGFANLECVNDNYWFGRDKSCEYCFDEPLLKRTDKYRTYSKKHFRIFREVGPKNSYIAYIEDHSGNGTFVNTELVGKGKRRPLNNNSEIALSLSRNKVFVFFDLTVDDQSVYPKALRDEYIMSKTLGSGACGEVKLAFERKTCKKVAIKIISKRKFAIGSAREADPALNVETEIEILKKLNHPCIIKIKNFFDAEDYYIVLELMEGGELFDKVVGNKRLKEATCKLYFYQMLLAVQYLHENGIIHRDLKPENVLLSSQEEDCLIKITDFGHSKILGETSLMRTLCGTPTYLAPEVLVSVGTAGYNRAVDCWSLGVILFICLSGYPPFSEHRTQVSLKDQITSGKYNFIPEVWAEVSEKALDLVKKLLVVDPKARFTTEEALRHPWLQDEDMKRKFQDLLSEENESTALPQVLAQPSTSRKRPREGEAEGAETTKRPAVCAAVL

[19] = target: Serine/threonine-protein kinase Chk2 (Homo sapiens) (UniProt O96017); settings: at 1 µM
[20] = target: Death-associated protein kinase 1 (Homo sapiens) (UniProt P53355); settings: at 0.1 µM;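 note: reported figure is the mean inhibition of DAPK1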
Chain of Death-associated protein kinase 1 (Homo sapiens) (P53355 whole entry, looked up): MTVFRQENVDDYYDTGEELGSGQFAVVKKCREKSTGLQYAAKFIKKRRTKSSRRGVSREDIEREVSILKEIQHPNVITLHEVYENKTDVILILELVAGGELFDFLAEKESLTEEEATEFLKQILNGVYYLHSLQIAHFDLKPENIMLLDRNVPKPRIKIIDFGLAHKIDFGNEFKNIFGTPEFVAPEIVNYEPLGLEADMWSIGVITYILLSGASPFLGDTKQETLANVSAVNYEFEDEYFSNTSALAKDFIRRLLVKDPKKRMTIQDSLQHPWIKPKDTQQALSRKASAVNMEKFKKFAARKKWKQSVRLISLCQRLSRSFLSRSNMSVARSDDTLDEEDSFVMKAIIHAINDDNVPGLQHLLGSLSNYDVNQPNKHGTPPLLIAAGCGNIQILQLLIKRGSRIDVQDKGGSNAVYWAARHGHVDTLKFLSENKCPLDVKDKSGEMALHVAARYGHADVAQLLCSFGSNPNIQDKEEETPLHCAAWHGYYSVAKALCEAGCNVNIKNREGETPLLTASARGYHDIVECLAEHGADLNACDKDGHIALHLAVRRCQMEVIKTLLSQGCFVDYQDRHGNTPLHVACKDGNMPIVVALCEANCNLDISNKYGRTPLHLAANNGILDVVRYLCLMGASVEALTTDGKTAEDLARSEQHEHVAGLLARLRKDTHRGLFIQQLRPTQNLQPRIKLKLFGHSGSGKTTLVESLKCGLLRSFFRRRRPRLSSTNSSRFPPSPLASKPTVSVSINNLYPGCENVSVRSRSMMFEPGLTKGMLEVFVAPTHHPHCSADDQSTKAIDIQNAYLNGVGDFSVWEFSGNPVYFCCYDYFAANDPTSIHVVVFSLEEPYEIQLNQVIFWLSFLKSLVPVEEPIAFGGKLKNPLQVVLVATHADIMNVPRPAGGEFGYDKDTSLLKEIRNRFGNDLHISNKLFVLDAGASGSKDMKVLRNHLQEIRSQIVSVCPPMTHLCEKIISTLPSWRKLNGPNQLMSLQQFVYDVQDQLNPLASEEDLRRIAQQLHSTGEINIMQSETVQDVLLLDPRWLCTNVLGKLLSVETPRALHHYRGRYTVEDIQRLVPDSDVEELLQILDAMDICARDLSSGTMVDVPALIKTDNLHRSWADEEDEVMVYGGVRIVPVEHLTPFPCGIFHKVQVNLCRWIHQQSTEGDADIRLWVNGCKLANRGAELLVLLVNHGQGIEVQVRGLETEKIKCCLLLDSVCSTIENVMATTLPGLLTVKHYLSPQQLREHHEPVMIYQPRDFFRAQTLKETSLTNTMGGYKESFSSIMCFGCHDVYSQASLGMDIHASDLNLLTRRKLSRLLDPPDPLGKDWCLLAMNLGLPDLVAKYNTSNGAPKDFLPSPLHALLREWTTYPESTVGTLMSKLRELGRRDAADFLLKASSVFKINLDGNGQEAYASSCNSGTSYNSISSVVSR

Chain of 5'-AMP-activated protein kinase catalytic subunit alpha-2 (Homo sapiens) (P54646 whole entry, looked up): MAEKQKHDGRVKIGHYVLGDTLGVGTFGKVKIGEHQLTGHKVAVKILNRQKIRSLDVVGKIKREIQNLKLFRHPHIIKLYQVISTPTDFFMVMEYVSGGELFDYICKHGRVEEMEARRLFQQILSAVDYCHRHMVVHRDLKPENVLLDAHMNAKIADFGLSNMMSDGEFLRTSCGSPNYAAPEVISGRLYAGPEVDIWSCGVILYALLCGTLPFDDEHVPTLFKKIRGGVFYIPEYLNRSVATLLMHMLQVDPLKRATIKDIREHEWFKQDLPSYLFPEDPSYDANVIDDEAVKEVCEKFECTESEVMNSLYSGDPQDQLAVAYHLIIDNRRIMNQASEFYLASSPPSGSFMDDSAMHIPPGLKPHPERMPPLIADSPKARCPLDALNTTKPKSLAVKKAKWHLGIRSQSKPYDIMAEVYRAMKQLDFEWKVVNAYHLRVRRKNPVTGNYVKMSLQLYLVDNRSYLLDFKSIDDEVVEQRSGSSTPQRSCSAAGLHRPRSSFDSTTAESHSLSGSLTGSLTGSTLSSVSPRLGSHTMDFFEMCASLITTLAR

Structure (SMILES) | inhibition [1] | inhibition [2] | inhibition [3] | inhibition [4] | inhibition [5] | inhibition [6] | inhibition [7] | inhibition [8] | inhibition [9] | inhibition [10] | inhibition [11] | inhibition [12] | inhibition [13] | inhibition [14] | inhibition [15] | inhibition [16] | inhibition [17] | inhibition [18] | inhibition [19] | inhibition [20]
CS(=O)(=O)CCNCc1ccc(-c2ccc3ncnc(Nc4ccc(OCc5ccccc5)cc4)c3c2)o1 | 4.61% | -0.27% | 1.06% | 1.11% | 1.23% | 2.82% | 4.33% | 0.33% | 1.27% | 2.27% | -1% | 2.72% | 1.68% | 2.07% | -0.36% | -1.5% | 0.28% | 3.41% | 12.9% | 3.08%
Fc1cccc(COc2ccc(Nc3ncncc3C#Cc3ccccc3)cc2Cl)c1 | 2.35% | 1.2% | 3.38% | -0.12% | 3.27% | 0.86% | 4.6% | -0.31% | -0.49% | 4.42% | 3.65% | 2.79% | 2.05% | -2.29% | -4.84% | 3.29% | 5.99% | 3.47% | 5.22% | 5.08%
CN1CCC(C(=O)Nc2n[nH]c3nc(-c4ccc(O)cc4)c(Br)cc23)CC1 | 10.2% and 5.07% | 2.41% and 0.87% | 12% and 2.56% | 5.59% and 6.13% | 31.5% and 25.9% | 6.63% and 3.74% | 36.1% and 27.2% | 1.98% and 1.28% | 15.6% and 15.7% | 3.72% and 2.36% | 5.88% and 4.76% | 3.23% and 2.76% | 12.3% and 11.1% | -1.13% and 0.82% | -1.76% and 1.46% | 0.73% and 0.68% | 5.31% and 2.46% | 3.5% and 1.61% | 5.98% and 3.76% | 2.41% and 2.49%
COc1ccc(Nc2ncc(-c3ccccc3)o2)cc1OC | 14.5% | 18.2% | 61.5% | 1.32% | 11.5% | 0.9% | 12.8% | 0.37% | 1.51% | 1.79% | 4.71% | 0.93% | 8.26% | -0.62% | 1.46% | -0.04% | 50.5% | -0.14% | 2.24% | 1.44%
COc1cccc(-n2ncc3c(N/N=C/c4ccc(C(=O)NCCN(C)C)cc4)ncnc32)c1 | 14.5% | 43.9% | 77.2% | 23.5% | 67.2% | 33.3% | 72% | 0.97% | 5.99% | 2.13% | 10.4% | 8.19% | 36.1% | 0.48% | 1.87% | 2.47% | 5.69% | 0.95% | 3.14% | 3.46%
CCS(=O)(=O)c1ccc(OC)c(Nc2ncc(-c3cccc(F)c3)o2)c1 | 5.58% | 0.71% | 12.5% | 1.15% | -0.68% | 1.63% | 3.22% | 0.89% | 2.56% | 2.75% | 5.43% | 4.73% | 10.6% | -0.92% | 1.07% | 3.94% | 12.9% | 2.75% | 4.65% | 7.21%
CN1CCC(n2cnc(-c3ccc(F)cc3)c2-c2ccnc(NCCO)n2)CC1 | 3.88% | 1.51% | 0.83% | 1.04% | 3.71% | 2.24% | 6.29% | -1.1% | -1.38% | 8.05% | 3.86% | 1.32% | 3.99% | -3.49% | -5.99% | 1.6% | 6.89% | 4.1% | 5.51% | 4.37%

Reference: ChEMBL document CHEMBL1961873, “Compounds: GSK PKIS; Assays: Nanosyn kinase panel” (2012)
